Laboratory results as given in PubChem BioAssay AID1159580 (chemical genetic matrix, 2015).
“And” between values parts separate entries of the source, which are not always exact repeats. Equal values may be shown once. About 2,000 (36%) of roughly 5,500 compounds were called active. Roughly 18% stayed inconclusive and do not appear here. No stated cut-off is given here; in the data, active means normalized growth mostly below about 0.91 (no sharp cut-off); inconclusive means no clear call, values can overlap the other calls; inactive means mostly above about 0.92. This is one part of the list.

Assay: chemical genetic growth profiling, strain panel (AID 1159580);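 further: tested at 20 µM; growth read once vehicle control cultures reached saturation at 30 °C; 1 = growth at the plate median or of vehicle wells; lower values mean less growth of the strain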
Settings: S. cerevisiae deletion strains, growth OD

Measured: normalized growth

COc1ccc2cc([C@H](C)CO)ccc2c1
inactive: locus YAL013W, strain DEP1, hits give low values 0.982 | locus YAL021C, strain ccr4, hits give low values 1.04 | locus YAL026C, strain drs2, hits give low values 1.01 | locus YAL030W, strain snc1, hits give low values 1 | locus YBL061C, strain skt5, hits give low values 1.01 | locus YBR009C, strain hhf1, hits give low values 1.01 | locus YBR021W, strain FUR4, hits give low values 1.02 | locus YBR023C, strain chs3, hits give low values 1.01 | locus YBR171W, strain sec66, hits give low values 1.01 | locus YBR229C, strain ROT2, hits give low values 0.947 | locus YBR231C, strain swc5, hits give low values 1.07 | locus YBR279W, strain paf1, hits give low values 1.01 | locus YCL011C, strain gbp2, hits give low values 1.01 | locus YCL016C, strain dcc1, hits give low values 1.01 | locus YCL029C, strain bik1, hits give low values 0.976 | locus YCL061C, strain MRC1, hits give low values 1.02 | locus YCL069W, strain vba3, hits give low values 1.01 | locus YCR088W, strain abp1, hits give low values 0.936 | locus YDL005C, strain med2, hits give low values 1.02 | locus YDL035C, strain GPR1, hits give low values 0.955 | locus YDL040C, strain nat1, hits give low values 1.01 | locus YDL074C, strain BRE1, hits give low values 0.996 | locus YDL101C, strain DUN1, hits give low values 0.989 | locus YDL134C, strain PPH21, hits give low values 0.98 | locus YDL185W, strain tfp1, hits give low values 0.962 | locus YDL192W, strain arf1, hits give low values 0.966 | locus YDR001C, strain nth1, hits give low values 1.01 | locus YDR069C, strain doa4, hits give low values 1.02 | locus YDR101C, strain arx1, hits give low values 0.976 | locus YDR137W, strain rgp1, hits give low values 1.03 | locus YDR150W, strain NUM1, hits give low values 0.974 | locus YDR159W, strain sac3, hits give low values 1 | locus YDR162C, strain NBP2, hits give low values 0.961 | locus YDR195W, strain ref2 1.04 | locus YDR297W, strain sur2, hits give low values 1.01 | locus YDR318W, strain mcm21, hits give low values 0.98 | locus YDR334W, strain swr1, hits give low values 1.03 | locus YDR335W, strain msn5, hits give low values 1.02 | locus YDR388W, hits give low values 0.983 | locus YDR392W, strain spt3, hits give low values 1.03 | locus YDR502C, strain sam2, hits give low values 0.95 | locus YEL003W, strain gim4, hits give low values 1.01 | locus YEL037C, strain rad23, hits give low values 1.01 | locus YEL061C, strain CIN8 (second series), hits give low values 1.01 | locus YEL061C, strain CIN8, hits give low values 0.987 | locus YER015W, strain faa2, hits give low values 1.01 | locus YER016W, strain bim1, hits give low values 1.01 | locus YER110C, hits give low values 0.954 | locus YER111C, strain swi4, hits give low values 1.02 | locus YER155C, strain BEM2 (second series), hits give low values 1.01 | locus YER155C, strain BEM2, hits give low values 1.01 | locus YER167W, strain BCK2, hits give low values 0.975 | locus YFR010W, strain ubp6, hits give low values 1.02 | locus YGL078C, strain dbp3, hits give low values 0.982 | locus YGL086W, strain mad1, hits give low values 0.984 | locus YGL167C, strain pmr1, hits give low values 1.01 | locus YGL173C, strain kem1, hits give low values 1 | locus YGL227W, strain vid30, hits give low values 1 | locus YGL240W, strain doc1, hits give low values 1.01 | locus YGL248W, strain PDE1, hits give low values 0.98 | locus YGL253W, strain hxk2, hits give low values 1.03 | locus YGR078C, strain PAC10, hits give low values 0.987 | locus YGR135W, strain pre9, hits give low values 0.949 | locus YGR229C, strain SMI1, hits give low values 0.979 | locus YGR252W, strain gcn5, hits give low values 0.894 | locus YHR013C, strain ard1, hits give low values 1.07 | locus YHR027C, strain rpn1, hits give low values 1.01 | locus YHR030C, strain SLT2, hits give low values 0.985 and 0.928 | locus YHR079C, strain IRE1 (second series), hits give low values 0.979 | locus YHR079C, strain IRE1, hits give low values 0.95 | locus YHR094C, strain hxt1, hits give low values 0.981 | locus YHR129C, strain ARP1, hits give low values 0.995 | locus YHR142W, strain chs7, hits give low values 1.02 | locus YHR200W, strain rpn10, hits give low values 0.973 | locus YIL066C, strain RNR3, hits give low values 0.969 | locus YIL073C, strain SPO22, hits give low values 0.954 | locus YIL125W, strain kgd1, hits give low values 0.974 | locus YIR030C, strain dcg1, hits give low values 0.975 | locus YJL092W, strain hpr5, hits give low values 1.01 | locus YJL095W, strain BCK1 (second series), hits give low values 1 | locus YJL095W, strain BCK1, hits give low values 0.996 and 0.935 | locus YJL115W, strain asf1, hits give low values 1.02 | locus YJL129C, strain trk1, hits give low values 1.02 | locus YJL134W, strain LCB3, hits give low values 0.984 | locus YJL154C, strain vps35, hits give low values 1.01 | locus YJL164C, strain tpk1, hits give low values 1.01 | locus YJL166W, strain qcr8, hits give low values 1.01 | locus YJL168C, strain set2, hits give low values 0.982 | locus YJL187C, strain SWE1 (second series), hits give low values 0.982 | locus YJL187C, strain SWE1, hits give low values 1.01 | locus YJR043C, strain POL32, hits give low values 0.994
